ALR H2O2 inh – inhibitors of human ALR sulfhydryl oxidase, primary screen, biochemical, H2O2 detection, HRP-luminol luminescence, single point | FAD-linked sulfhydryl oxidase ALR (Homo sapiens), P55789 | inhibition, % (concentration not given with the values) | purified ALR, DTT oxidation | 290,000 tested, 3.8% active;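 active means mean replicate inhibition above about 79%, with every replicate also reaching it, limit read from the data; inconclusive means only one of the two criteria met; inactive means mean below limit and not every replicate reaching it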
Target sequence (P55789 whole entry, looked up): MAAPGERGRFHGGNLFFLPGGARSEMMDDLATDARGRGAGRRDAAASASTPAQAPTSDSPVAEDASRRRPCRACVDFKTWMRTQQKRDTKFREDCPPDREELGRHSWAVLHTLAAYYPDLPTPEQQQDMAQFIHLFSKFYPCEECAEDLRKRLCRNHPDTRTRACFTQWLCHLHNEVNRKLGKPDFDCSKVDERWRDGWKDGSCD
CASP6 VEID inh – human caspase-6 inhibitors, primary screen, biochemical, VEID-R110 fluorescence, single point, set 2. purified caspase-6, Z-VEID-R110 cleavage fluorescence. inhibition, % at 12.5 µM. 350,000 tested, 0.53% active;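 active means mean inhibition across replicates at least about 35%, with every replicate also reaching that limit, limit read from the data; inconclusive means only one of the two criteria met; inactive means neither criterion met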;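 further: 0% = median of neutral control wells and 100% = no fluorescence left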
Target sequence (P55212 24-179 limits assumed): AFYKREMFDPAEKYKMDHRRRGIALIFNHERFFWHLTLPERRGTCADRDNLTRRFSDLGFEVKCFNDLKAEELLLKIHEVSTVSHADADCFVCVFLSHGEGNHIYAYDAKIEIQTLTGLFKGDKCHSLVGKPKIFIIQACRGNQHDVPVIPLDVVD
Target sequence (P55212 194-293 limits assumed): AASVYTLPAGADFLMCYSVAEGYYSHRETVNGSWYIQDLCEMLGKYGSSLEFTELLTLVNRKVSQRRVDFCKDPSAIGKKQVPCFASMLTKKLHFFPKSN
F508del corr – F508del CFTR correction, initial screen, CFBE line, single point; CFBE cells, YFP halide quenching; stimulated with forskolin plus potentiator P3; % fluorescence drop versus neutral controls; activity (quench increase), % at 7.58 µM; 350,000 tested, 0.36% active; AID 720511, 2013;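 active means mean added fluorescence quench of at least 8% versus neutral control, with both replicates also reaching 8%; inconclusive means only one of the mean or replicate conditions met; inactive means mean below 8% and not both replicates reaching 8%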;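 further: cells transiently co-express mutant CFTR-F508del with the halide-sensitive YFP; corrector assay measuring rescue of mutant channel to the surface after 24 h compound exposure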
Env fusion inh – inhibitors of HIV-1 Env-driven cell-cell fusion, primary screen, HeLa-JRFL effector, CEM21 target cells, luciferase; inhibition, % at 12.3 µM; 360,000 tested, 1.1% active;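 active means mean replicate inhibition score of at least 50 and every replicate individually at or above 50; inconclusive means only one of the two criteria met; inactive means mean below 50 and not all replicates reaching 50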;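 further: 0% = plate neutral controls and 100% = maraviroc near 300 nM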
NSD2 HMT inh – NSD2 histone methyltransferase inhibitors, primary screen, biochemical, AlphaScreen, single concentration, set 2. Histone-lysine N-methyltransferase NSD2 (Homo sapiens), O96028. NSD2 peptide methylation, 120 min. inhibition, % at 12.5 µM. 310,000 tested, 0.54% active. AID 743445, 2014; in the data active means inhibition above about 50%
PglD inh – C. jejuni PglD acetyltransferase inhibitors, primary screen, biochemical, DTNB colorimetric, single point; UDP-N-acetylbacillosamine N-acetyltransferase PglD (Campylobacter jejuni); purified PglD enzyme, DTNB colorimetric CoA detection; inhibition, % at 12.5 µM; 360,000 tested, 0.098% active; in the data active means inhibition above about 16%, passing the limit was not always enough; inconclusive means no clear call, values can overlap the other calls
The depositor's hits bear a star; ? = inconclusive; . = not tested or not shown; [ ] = dose if it differs, or a comment. The list is not random: actives were taken first. Their share in the collection is about 4.1%.

SMILES | ALR H2O2 inh | CASP6 VEID inh | F508del corr | Env fusion inh | NSD2 HMT inh | PglD inh
Brc1ccc(C2=CSC3=NCCN23)cc1 | . | 10 | 0 | -3 | 3 | 2
CS(=O)(=O)Nc1ccc2c(c1)[C@@H]1C[C@H](CC(=O)N3CCc4ccccc4C3)O[C@@H](CO)[C@@H]1O2 | . | -2 | -1 | -7[16.7 µM] | . | 0
O=C(C[C@@H]1CC[C@H]2[C@@H](COC[C@H](O)CN2C(=O)c2ccncc2)O1)NC1Cc2ccccc2C1 | . | -1 | 1 | . | . | -2
CCN1C(=O)[C@H]2[C@@H](c3ccc(C)cc3)N3C(=O)N(c4cccc(Cl)c4)C(=O)[C@@]3(CC)[C@H]2C1=O | 4 | 1 | -1 | 96* | . | 0
N#CCC(=O)Nc1ccc(C(=O)OCC(=O)NC2CCCCCC2)cc1 | . | -5 | -3 | 4 | 4 | 2
O=c1c2c3c(sc2nc(NCCO)n1CCc1ccccc1)CCCCC3 | 18 | . | . | -155 | 5 | 9
Cn1c(CSc2nc3ccccc3s2)n[nH]c1=S | 98* | . | . | -27 | 38 | .
O=C(CSc1nnc(CNC(=O)c2ccco2)o1)Nc1ccc(Br)cc1 | 99* | 6 | 0 | -2 | 1 | 8
C#CCOC(=O)c1ccccc1C(=O)OCC#C | -2 | . | . | . | -1 | 5
COc1ccc(Nc2ccccc2C(=O)O)cc1 | 99* | 3 | 2 | -14 | -2 | .
CO[C@@H]1CN(C)C(=O)c2ccc(NC(=O)C3CCC3)cc2OC[C@H](C)N(C(=O)CN(C)C)C[C@@H]1C | . | . | 1 | -8[16.7 µM] | . | -1
O=C(Nc1ccc(C(F)(F)F)cc1)Nc1ccc2c(c1)[C@@H]1C[C@H](CC(=O)N3CCc4ccccc4C3)O[C@H](CO)[C@@H]1O2 | . | -1 | -2 | 82*[16.7 µM] | . | 1
COCC(=O)N1[C@@H]2CN(C(=O)NC(C)C)c3ccccc3[C@@H]2[C@@H]1CO | . | 8 | 0 | . | . | -3
O=C1NC(=O)/C(=C\c2ccc(Br)o2)S1 | 10 | 49* | -2 | -18 | 11 | -1
COCC(=O)Nc1ccc2c(c1)C(=O)N(C)C[C@@H](OC)[C@H](C)CN(C(=O)NC(C)C)[C@@H](C)CO2 | . | . | -1 | . | . | 1
CCC(=O)Nc1ccc2c(c1)C(=O)N(C)C[C@@H](OC)[C@@H](C)CN(Cc1ccccn1)[C@@H](C)CO2 | . | -10 | -1 | -14[16.7 µM] | . | 0
COc1ccc(NC(=O)N(C)C[C@@H]2OCCCC[C@@H](C)Oc3ccc(NC(=O)C4CCCCC4)cc3C(=O)N([C@@H](C)CO)C[C@H]2C)cc1 | . | 2 | 1 | 8[16.7 µM] | . | 0
O=c1ccc(-c2n[nH]c(=S)n2-c2ccc(F)c(Cl)c2)n[nH]1 | 86* | 0 | 1 | -5 | -2 | 5
Cc1cccc(-c2nc(CS(=O)CC(=O)NCc3ccco3)c(C)o2)c1 (stereo unspecified) | 99* | 7 | 1 | 2 | 9 | .
COc1cccc(Nc2nc(NCCO)c3ccccc3n2)c1 | -10 | . | . | . | 2 | .
C[C@@H]1CCCCO[C@@H](CN(C)CC2CCCCC2)[C@@H](C)CN([C@H](C)CO)C(=O)c2cc(NC(=O)NC3CCCCC3)ccc2O1 | . | . | 3 | -4[16.7 µM] | . | 1
CCCCC1(c2ccc(F)cc2)NC(=O)N(CC(=O)N2CCN(C(=O)c3ccco3)CC2)C1=O (stereo unspecified) | 1 | 46* | -1 | 3 | -3 | -2
N#Cc1nc(-c2ccco2)oc1NCCc1ccccc1 | 98* | . | . | . | 12 | 3
CC1CCN(CCCn2c(=S)[nH]c3ccc(N4CCOCC4)cc3c2=O)CC1 | 85* | . | . | -4 | 2 | 2
COCCn1c(SCC(=O)Nc2cc(C)on2)nc2c(c1=O)SCC2 | -4 | 0 | -3 | -23 | . | 1
SMILES | ALR H2O2 inh | CASP6 VEID inh | F508del corr | Env fusion inh | NSD2 HMT inh | PglD inh
O=C(c1ccc(CS(=O)Cc2ccccc2Cl)o1)N1CCN(c2ccccn2)CC1 (stereo unspecified) | 99* | -1 | 1 | 1 | 2 | 6
CC(=O)c1ccc(NC(=S)Nc2ccc(N3CCOCC3)cc2)cc1 | ? | 5 | -1 | -12 | 5 | .
O=C(C[C@H]1C[C@@H]2c3cc(NC(=O)NC4CCCCC4)ccc3O[C@@H]2[C@@H](CO)O1)NC1CCCC1 | . | 5 | 0 | . | . | .
CCOC(=O)c1c(NC(=O)C2c3ccccc3Oc3ccccc32)sc(C(C)=O)c1C | -4 | -2 | 11* | . | 0 | -4
O=C(CN1CCN(c2ncc(C(F)(F)F)cc2Cl)CC1)N1CCN(c2ncc(C(F)(F)F)cc2Cl)CC1 | . | -2 | . | 95* | 1 | 8
Fc1ccc2c(c1)/C(=N/Nc1ccccn1)CCS2 | 99* | -5 | -2 | -22 | -9 | .
O=S(=O)(Nc1ccc(O)c(NS(=O)(=O)c2ccccc2)c1)c1ccccc1 | 87* | -1 | -5 | . | 0 | 2
CC(NC(=S)NC1CCCCC1)c1ccc(C(C)(C)C)cc1 (stereo unspecified) | -3 | 42* | -5 | ? | 5 | 1
O=C(C1CCN(S(=O)(=O)N2CCC3(CC2)OCCO3)CC1)N1CCc2ccccc2C1 | -8 | -1 | -1 | . | . | -1
COc1ccc(C)cc1NC(=O)c1cc2c(s1)CCC2 | 94* | . | . | -6 | 0 | 6
CC=Cc1ccc2n(c1=O)C[C@@H]1[C@@H](CO)[C@H](C(=O)NCCc3cn(C)cn3)N(C(=O)CC)[C@H]21 (mixture of isomers) | . | 0 | 2 | . | . | .
C[C@@H]1CCCCO[C@H](CN(C)C(=O)Nc2ccc(C(F)(F)F)cc2)[C@H](C)CN([C@H](C)CO)C(=O)c2cc(NC(=O)Nc3cccc4ccccc34)ccc2O1 | . | -1 | 3 | 9[16.7 µM] | . | 2
COc1cc(/C=C(\C#N)C(=O)NCC2CCCO2)ccc1OCC(N)=O (stereo unspecified) | 95* | -1 | 1 | 4 | -2 | .
C[C@H]1CN([C@@H](C)CO)C(=O)c2cc(NC(=O)Cc3cn(C)c4ccccc34)ccc2O[C@@H]1CN(C)C(=O)Nc1ccccc1 | . | -4 | 0 | 8[16.7 µM] | . | 2
CCN(CC)c1ccc(/C=N\NC(N)=O)cc1 | 99* | . | 2 | -39 | 1 | -4
COc1ccc(-c2c(C#N)c(SCC(=O)Nc3ccccc3)nc3c2CCCC3)cc1 | -3 | . | . | . | -2 | 8
O=C(NCc1ccco1)c1cc2cc(Br)ccc2o1 | 98* | 8 | -2 | -5 | 0 | -4
CCOC(=O)c1ccc(NC2c3ncccc3C(=O)N2Cc2ccc(F)cc2)cc1 (stereo unspecified) | -4 | . | . | 93* | -13 | 6
NC(CCc1ccccc1)c1csc(Nc2ccccn2)n1 (stereo unspecified) | . | -1 | 5 | 85* | 3 | -1
O=C1OC(c2ccccc2)=N/C1=C\C=C\c1ccccc1[N+](=O)[O-] | 5 | 5 | . | -4 | -1 | .

Screens as filed in PubChem BioAssay.
